The record followed here is ChEMBL document CHEMBL1157539, “Thousands of chemical starting points for antimalarial lead identification” (Nature, 2010).

The test system of this experiment is Plasmodium falciparum. Briefly: GSK_TCMDC: Inhibition of Plasmodium falciparum 3D7 in whole red blood cells, using parasite LDH activity as an index of growth. Test compounds present at 2uM. Format: functional.
As to `CC(=O)Nc1csc(-c2cnc(/C=C(\C)C[C@@H]3OC[C@H](C[C@@H]4O[C@H]4[C@@H](C)[C@H](C)O)[C@@H](O)[C@H]3O)o2)c1`, the Inhibition (in general, the percentage by which the read-out fell short of the control) stood at 94%. The same measure for `O=C(O)C(F)(F)F.O=c1cc(N2CCNCC2)c(Cl)nn1Cc1ccc(NS(=O)(=O)c2ccc(Oc3ccccc3)cc2)cc1`: 100%. As for `O=C(/C=C/c1ccc(Cl)c(Cl)c1)NCCCCCN1CCCC(C(=O)Nc2ccc(Cl)c(Cl)c2)C1` (stereo not given), the figure is 100%; as for `COc1ccc2nccc([C@@H](O)CN3CCC(NC(=O)/C=C/c4ccnc5ccccc45)CC3)c2c1`, 91%. As for `CCC(C)NS(=O)(=O)c1ccc2nc(Nc3ccc(C)cc3)n(C3CCCCC3C)c2c1` (stereo not given), the figure is 95%; as for `O=C(CCc1c[nH]cn1)Nc1cccc(-c2ccc(-c3nc4ccccc4[nH]3)cc2)c1`, 100%. In turn, `CCC(C)(C)c1ccc(Oc2ccc(NC(=O)Nc3ccc(Cl)c(Cl)c3)cc2)cc1` registered an Inhibition of 98%.

For the compound `c1ccc(-c2cccc(-c3ccccn3)n2)nc1` [TERPYRIDINE], the Inhibition is listed as 98%. As for `CSc1ccc(CN2CCC(NC(=O)c3ccc(-c4cccc(C(F)(F)F)c4)s3)CC2)cc1.O=C(O)C(F)(F)F`, the figure is 90%; as for `COc1ccc(-c2cncc(-c3ccc(OC)c(OC)c3)n2)cc1OC.Cl`, 95%. As for `CC(NCCC1CCC(NC(=O)N[C@H](C)C(O)(c2ccccc2)c2ccccc2)CC1)c1cccc2ccccc12` (stereo not given in full), the figure is 86%. As for `COc1ccc2nc(-c3ccccc3)cc(NCCN(C)C)c2c1`, the figure is 100%; as for `Cc1cccc2nc(-c3ccc(-c4ccc(NC(=O)Nc5cccc(C#N)c5)cc4)cc3)[nH]c12`, 100%. The compound `Cc1cccc2nc(-c3cccc(-c4cccc(CNCc5cccc(N)c5)c4)c3)[nH]c12.O=C(O)C(F)(F)F` returned an Inhibition of 100%.

Compound `COc1cccc(NC(=O)c2nc(N3CCN(c4ccncc4)CC3)ccc2Cl)c1.O=C(O)C(F)(F)F` had an Inhibition of 97%. As for `CCC/C=C/c1c(CNCCCNc2cc(=O)c3ccccc3[nH]2)sc(CC)c1Br.Cl`, the figure is 88%; as for `Cc1ccc(C)c(NC(=O)NC2CCN(c3ccnc(Nc4ccc(F)cc4)n3)C2)c1` (stereo not given), 100%.

Compound `Cc1nc2ccc(-c3ccc(OC(F)(F)F)cc3)cc2c(O)c1C#N` had an Inhibition of 98%. For the compound `O=C(/C=C/c1ccc(Cl)c(Cl)c1)NCCCCCN1CCC(CCNC(=O)/C=C/c2cc(C(F)(F)F)ccc2F)CC1`, the Inhibition was 98%.

`COc1ccc(-c2ccc(CN(C)C3CCC(NC(=O)c4cc5ccccc5[nH]4)CC3)cc2)cn1` (stereo not given): the Inhibition came to 88%. As for `Cc1ccc(NC(=O)c2ccc3ncccc3c2)cc1OC1CCN(Cc2ccc(F)cc2)CC1.O=C(O)C(F)(F)F`, the figure is 91%; as for `COc1ccc(CNCCCCCNCc2ccc(Cl)c(Cl)c2)cc1Cl`, 98%; as for `O=C(/C=C/c1ccc(Cl)c(Cl)c1)NC1CCC(CN2CCC(c3nc4ccccc4n3CCCO)CC2)CC1` (stereo not given), 99%. As for `Cc1ccc(NC(=O)c2cccc(C#N)c2)cc1-c1ccc(C(=O)Nc2ccncc2)cc1`, the figure is 94%. The same measure for `Nc1nc(N)c2cc(S(=O)(=O)c3ccc4ccccc4c3)ccc2n1`: 95%; for `Cl.Nc1nc(N)c2c(ccc3c2cnn3S(=O)(=O)N2CCCC2)n1`: 93%; for `Cc1cnc(C(=O)Nc2cccc(-c3cccc(-c4nc5cc(F)ccc5[nH]4)c3)c2)cn1`: 99%. For the compound `CN(CCN)Cc1cccc(-c2ccc(-c3nc4cc(C(F)(F)F)ccc4[nH]3)s2)c1.O=C(O)C(F)(F)F`, the Inhibition was 100%. Turning to `CCn1c(-c2nonc2N)nc2c(-c3cccc(NC(=O)Nc4ccc(Cl)cc4)c3)ncc(OCCCN)c21.O=C(O)C(F)(F)F`, the Inhibition was 96%. The same measure for `CCNc1cc(C)nc(Nc2ccc(F)cc2)n1`: 100%. As for `COc1ccc(C(=O)CCC(=O)N(Cc2ccc(-c3ccc(CNCCc4ccccc4)cn3)cc2)C(C)CN(C)C)cc1F.O=C(O)C(F)(F)F` (stereo not given), the figure is 98%; as for `c1ccc(Oc2ccc(Nc3ccnc4cc(-c5ccc(CN6CCOCC6)o5)ccc34)cc2)nc1`, 92%. As for `COc1ccc2nccc(NC(=O)CNCc3ccc(-c4ccccc4)cc3)c2c1`, the figure is 100%; as for `NS(=O)(=O)c1cncc(-c2ccc3nccc(-c4cn[nH]c4)c3n2)c1`, 99%.

`Cc1cccc2nc(-c3ccc(-c4cccc(NC(=O)C(=O)c5cccn5C)c4)cc3)[nH]c12`: the Inhibition is listed as 98%.

`CCNc1cc(C)nc(Nc2ccccc2)n1` came in with an Inhibition of 92%. The same measure for `Cc1cccc(NC(=O)c2cnc(N3CCN(c4ccncc4)CC3)c(Cl)c2)c1.O=C(O)C(F)(F)F`: 100%. The compound `Cc1ccc(NC(=O)N2CCC(n3c(-c4ccccc4)nc4cccnc43)CC2)cc1F` came in with an Inhibition of 96%. The same measure for `COc1cc2c(cc1S(=O)(=O)c1ccc(NC(=O)c3cccc(C(F)(F)F)c3)cc1)CCN(C)CC2`: 92%; for `O=C(NC1CCC(N2CCC(O)(c3ccc(F)cc3)CC2)CC1)c1cc2ccccc2[nH]1` (stereo not given): 94%.
